From the supplement of paper PMC4466140

B1: unnamed (peptide)
chain: QQEQNTPPLPPKPKS

These binders were tested against AgAbp1 (assay: SPOT peptide array binding signal intensity (averaged, normalized) (arbitrary units (background-subtracted, floor 0; scale differs between SH3 domains)); higher = stronger binding of the SH3 domain to the peptide).
In short: (§1)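 Cellulose membranes carried synthetic 15-mer peptides with cysteines swapped for serines. These were incubated overnight at 4°C with 10 μg/ml of GST-fused SH3 domains from four yeast species in TBS-based blocking buffer. Binding signal, detected with anti-GST antibody and quantified in Genespotter, is the normalized, background-subtracted spot intensity averaged over replicates, in arbitrary units specific to each domain.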
With B1 the “SPOT peptide array binding signal intensity” value was 10.5.

The binders below were run against AgBbc1 in the same assay as above.
In short: as §1
In the case of B1, the “SPOT peptide array binding signal intensity” value is reported as ≤ 0.

These binders were tested against AgBem1-D1 in the same assay as above.
In short: as §1
With B1 the “SPOT peptide array binding signal intensity” value was ≤ 0.

Each binder was assayed against AgBzz1-D1 in the same assay as above.
In short: as §1
For B1, the “SPOT peptide array binding signal intensity” value was 194.

These binders were tested against AgBzz1-D2 in the same assay as above.
In short: as §1
With B1 the “SPOT peptide array binding signal intensity” value was 5.5.

Each binder was assayed against AgCyk3 in the same assay as above.
In short: as §1
B1 was tested, and the “SPOT peptide array binding signal intensity” value was ≤ 0.

Each binder was assayed against AgFus1 in the same assay as above.
In short: as §1
B1 was tested, and the “SPOT peptide array binding signal intensity” value was ≤ 0.

These binders were tested against AgHof1 in the same assay as above.
In short: as §1
B1 was tested, and the “SPOT peptide array binding signal intensity” value was 760.

The binders below were run against AgHse1 in the same assay as above.
In short: as §1
For B1, the “SPOT peptide array binding signal intensity” value was ≤ 0.

What follows are binders tested against AgLsb1 in the same assay as above.
In short: as §1
For B1, the “SPOT peptide array binding signal intensity” value was ≤ 0.

Each binder was assayed against AgLsb4 in the same assay as above.
In short: as §1
B1 was tested, and the “SPOT peptide array binding signal intensity” value was 151.

What follows are binders tested against AgMyo5 in the same assay as above.
In short: as §1
B1 was tested, and the “SPOT peptide array binding signal intensity” value was ≤ 0.

The binders below were run against AgNbp2 in the same assay as above.
In short: as §1
For B1, the “SPOT peptide array binding signal intensity” value was ≤ 0.

What follows are binders tested against AgRvs167 in the same assay as above.
In short: as §1
B1 was tested, and the “SPOT peptide array binding signal intensity” value was ≤ 0.

The binders below were run against AgSho1 in the same assay as above.
In short: as §1
With B1 the “SPOT peptide array binding signal intensity” value was 16.5.

Each binder was assayed against AgSla1-D1-D2 in the same assay as above.
In short: as §1
B1 was tested, and the “SPOT peptide array binding signal intensity” value was 2.

The binders below were run against AgSla1-D3 in the same assay as above.
In short: as §1
In the case of B1, the “SPOT peptide array binding signal intensity” value is reported as 3.75.

The binders below were run against CaAbp1-D1 in the same assay as above.
In short: as §1
With B1 the “SPOT peptide array binding signal intensity” value was 53.

What follows are binders tested against CaAbp1-D2 in the same assay as above.
In short: as §1
In the case of B1, the “SPOT peptide array binding signal intensity” value is reported as 33.5.

These binders were tested against CaBbc1 in the same assay as above.
In short: as §1
In the case of B1, the “SPOT peptide array binding signal intensity” value is reported as 9.

These binders were tested against CaBem1-D1 in the same assay as above.
In short: as §1
For B1, the “SPOT peptide array binding signal intensity” value was ≤ 0.

Each binder was assayed against CaBzz1-D1 in the same assay as above.
In short: as §1
In the case of B1, the “SPOT peptide array binding signal intensity” value is reported as 166.

Each binder was assayed against CaBzz1-D2 in the same assay as above.
In short: as §1
With B1 the “SPOT peptide array binding signal intensity” value was 34.8.

What follows are binders tested against CaCyk3 in the same assay as above.
In short: as §1
In the case of B1, the “SPOT peptide array binding signal intensity” value is reported as ≤ 0.

What follows are binders tested against CaFus1 in the same assay as above.
In short: as §1
B1 was tested, and the “SPOT peptide array binding signal intensity” value was 9.

What follows are binders tested against CaHof1 in the same assay as above.
In short: as §1
With B1 the “SPOT peptide array binding signal intensity” value was 0.25.

What follows are binders tested against CaHse1 in the same assay as above.
In short: as §1
In the case of B1, the “SPOT peptide array binding signal intensity” value is reported as 404.

The binders below were run against CaLsb1 in the same assay as above.
In short: as §1
In the case of B1, the “SPOT peptide array binding signal intensity” value is reported as 0.5.

Each binder was assayed against CaLsb4 in the same assay as above.
In short: as §1
B1 was tested, and the “SPOT peptide array binding signal intensity” value was 1300.

The binders below were run against CaMyo5 in the same assay as above.
In short: as §1
B1 was tested, and the “SPOT peptide array binding signal intensity” value was ≤ 0.

The binders below were run against CaNbp2 in the same assay as above.
In short: as §1
In the case of B1, the “SPOT peptide array binding signal intensity” value is reported as ≤ 0.

These binders were tested against CaRvs167 in the same assay as above.
In short: as §1
B1 was tested, and the “SPOT peptide array binding signal intensity” value was ≤ 0.

These binders were tested against CaRvs167-3 in the same assay as above.
In short: as §1
With B1 the “SPOT peptide array binding signal intensity” value was ≤ 0.

Each binder was assayed against CaSho1 in the same assay as above.
In short: as §1
B1 was tested, and the “SPOT peptide array binding signal intensity” value was 13.5.

The binders below were run against CaSla1-D1-D2 in the same assay as above.
In short: as §1
For B1, the “SPOT peptide array binding signal intensity” value was ≤ 0.

Each binder was assayed against CaSla1-D3 in the same assay as above.
In short: as §1
With B1 the “SPOT peptide array binding signal intensity” value was ≤ 0.

What follows are binders tested against ScAbp1 in the same assay as above.
In short: as §1
With B1 the “SPOT peptide array binding signal intensity” value was 5.

The binders below were run against ScBbc1 in the same assay as above.
In short: as §1
With B1 the “SPOT peptide array binding signal intensity” value was 2.5.

Each binder was assayed against ScBem1-D1 in the same assay as above.
In short: as §1
In the case of B1, the “SPOT peptide array binding signal intensity” value is reported as ≤ 0.

What follows are binders tested against ScBzz1-D1 in the same assay as above.
In short: as §1
For B1, the “SPOT peptide array binding signal intensity” value was 7.

Each binder was assayed against ScBzz1-D2 in the same assay as above.
In short: as §1
With B1 the “SPOT peptide array binding signal intensity” value was 3.

The binders below were run against ScCyk3 in the same assay as above.
In short: as §1
With B1 the “SPOT peptide array binding signal intensity” value was 1.

What follows are binders tested against ScFus1 in the same assay as above.
In short: as §1
For B1, the “SPOT peptide array binding signal intensity” value was ≤ 0.

The binders below were run against ScHof1 in the same assay as above.
In short: as §1
In the case of B1, the “SPOT peptide array binding signal intensity” value is reported as 109.

What follows are binders tested against ScHse1 in the same assay as above.
In short: as §1
B1 was tested, and the “SPOT peptide array binding signal intensity” value was ≤ 0.

The binders below were run against ScLsb1 in the same assay as above.
In short: as §1
In the case of B1, the “SPOT peptide array binding signal intensity” value is reported as 223.

Each binder was assayed against ScLsb2 in the same assay as above.
In short: as §1
With B1 the “SPOT peptide array binding signal intensity” value was ≤ 0.

These binders were tested against ScLsb3 in the same assay as above.
In short: as §1
With B1 the “SPOT peptide array binding signal intensity” value was 3310.

The binders below were run against ScLsb4 in the same assay as above.
In short: as §1
With B1 the “SPOT peptide array binding signal intensity” value was 67.

Each binder was assayed against ScMyo3 in the same assay as above.
In short: as §1
In the case of B1, the “SPOT peptide array binding signal intensity” value is reported as ≤ 0.

Each binder was assayed against ScMyo5 in the same assay as above.
In short: as §1
With B1 the “SPOT peptide array binding signal intensity” value was ≤ 0.

The binders below were run against ScNbp2 in the same assay as above.
In short: as §1
B1 was tested, and the “SPOT peptide array binding signal intensity” value was ≤ 0.

Each binder was assayed against ScPex13 in the same assay as above.
In short: as §1
In the case of B1, the “SPOT peptide array binding signal intensity” value is reported as 680.

What follows are binders tested against ScRvs167 in the same assay as above.
In short: as §1
With B1 the “SPOT peptide array binding signal intensity” value was 58.3.

Each binder was assayed against ScSho1 in the same assay as above.
In short: as §1
B1 was tested, and the “SPOT peptide array binding signal intensity” value was 152.

Each binder was assayed against ScSla1-D1-D2 in the same assay as above.
In short: as §1
For B1, the “SPOT peptide array binding signal intensity” value was ≤ 0.

Each binder was assayed against ScSla1-D3 in the same assay as above.
In short: as §1
With B1 the “SPOT peptide array binding signal intensity” value was ≤ 0.

What follows are binders tested against SpAbp1-D1 in the same assay as above.
In short: as §1
B1 was tested, and the “SPOT peptide array binding signal intensity” value was 23.5.

What follows are binders tested against SpBbc1 in the same assay as above.
In short: as §1
In the case of B1, the “SPOT peptide array binding signal intensity” value is reported as 0.5.

Each binder was assayed against SpBzz1-D1 in the same assay as above.
In short: as §1
B1 was tested, and the “SPOT peptide array binding signal intensity” value was 336.

Each binder was assayed against SpBzz1-D2 in the same assay as above.
In short: as §1
For B1, the “SPOT peptide array binding signal intensity” value was ≤ 0.

These binders were tested against SpCyk3 in the same assay as above.
In short: as §1
B1 was tested, and the “SPOT peptide array binding signal intensity” value was 1.5.

These binders were tested against SpHof1 in the same assay as above.
In short: as §1
With B1 the “SPOT peptide array binding signal intensity” value was ≤ 0.

What follows are binders tested against SpHof1-2 in the same assay as above.
In short: as §1
In the case of B1, the “SPOT peptide array binding signal intensity” value is reported as 12.2.

Each binder was assayed against SpHof1-3 in the same assay as above.
In short: as §1
With B1 the “SPOT peptide array binding signal intensity” value was 16.

The binders below were run against SpHse1 in the same assay as above.
In short: as §1
In the case of B1, the “SPOT peptide array binding signal intensity” value is reported as 28.2.

What follows are binders tested against SpLsb1 in the same assay as above.
In short: as §1
In the case of B1, the “SPOT peptide array binding signal intensity” value is reported as 585.

Each binder was assayed against SpLsb4 in the same assay as above.
In short: as §1
For B1, the “SPOT peptide array binding signal intensity” value was 1340.

Each binder was assayed against SpMyo1 in the same assay as above.
In short: as §1
B1 was tested, and the “SPOT peptide array binding signal intensity” value was ≤ 0.

The binders below were run against SpNbp2 in the same assay as above.
In short: as §1
With B1 the “SPOT peptide array binding signal intensity” value was ≤ 0.

The binders below were run against SpPex13 in the same assay as above.
In short: as §1
For B1, the “SPOT peptide array binding signal intensity” value was ≤ 0.

What follows are binders tested against SpRvs167 in the same assay as above.
In short: as §1
B1 was tested, and the “SPOT peptide array binding signal intensity” value was 462.

The binders below were run against SpSla1-D1-D2 in the same assay as above.
In short: as §1
B1 was tested, and the “SPOT peptide array binding signal intensity” value was ≤ 0.

These binders were tested against SpSla1-D3 in the same assay as above.
In short: as §1
B1 was tested, and the “SPOT peptide array binding signal intensity” value was ≤ 0.
